Results filed as inconclusive are left out. Activity calls are given as the source filed them. The calls were made as follows, unless noted: active = hit-call score of the fitted dose curve at least 0.9, where 1 is the maximum; inconclusive = response in the unintended direction; inactive = score below 0.9.
Columns and labels:
[1] = biological target: T1, Thyroid hormone receptor alpha (Rattus norvegicus) + Thyroid hormone receptor beta (Rattus norvegicus) (UniProt P18113+P63059); assay: TOX21_TR_LUC_GH3_Antagonist_Followup: Tox21 GH3 Thyroid Hormone Receptor Antagonism Luciferase Follow-Up Assay (AID 2283942)
In short: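 Rat pituitary GH3 cells with a TRα/TRβ-driven luciferase reporter, 5 h attachment, then 15 concentrations (92 uM to 5nM final) plus 1.0 nM T3 agonist, 24 h at 37C/5% CO2. ONE-Glo luminescence; signal change fitted against DMSO baseline.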

THRA (gene 7067) [2] = biological target: THRA (gene 7067) (UniProt P10827); assay: TOX21_TRA_COA_Antagonist_Followup_ratio: Tox21 Thyroid Hormone Receptor alpha Antagonism through Coactivator Recruitment Follow-Up Assay, Ratio (AID 2283953)
From the text: TOX21_TRa_COA_Antagonist_Followup is a secondary assay for specificity for the TOX21_TR_GH3_LUC_Agonist assay. The LanthaScreen TR-FRET TR coactivator assay kits were used to determine TR activity in a cell-free functional assay. A time-resolved fluorescence resonance energy transfer (TR-FRET) signal was indicative of coactivator (SRC-2) recruitment.TOX21_TRA_COA_Antagonist_Followup_ratio is assay component calculated in the TOX21_TRA_COA_Antagonist_Followup assay. The TR-FRET ratio of acceptor emission (ch2) to donor emission (ch1) is indicative of the resonance energy transfer to the fluorescein tag on the coactivator peptide following recruitment to the receptor.Data from the assay component TOX21_TRA_COA_Antagonist_Followup_ratio was analyzed into 1 assay endpoint. This assay endpoint, TOX21_TRA_COA_Antagonist_Followup_ratio, was analyzed in the positive analysis fitting direction relative to DMSO as the negative control and baseline of activity. Using a type of inducible reporter, loss-of-signal activity can be used to understand changes in the reporter gene as they relate to the gene THRA. Furthermore, this assay endpoint can be referred to as a primary readout, because this assay has produced multiple assay endpoints and this ratio serves a reporter gene function to understand target activity. […]

THRB (gene 7068) [3] = biological target: THRB (gene 7068) (UniProt P10828); assay: TOX21_TRB_BLA_Antagonist_Followup_ratio: Tox21 Thyroid Hormone Receptor beta Antagonism Beta-lactamase (BLA) Follow-Up Assay, Ratio (AID 2283958)
In short: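 GAL4-DBD/human TRβ-LBD fusion in GeneBLAzer UAS-bla HEK293T cells, 3,000 cells/well in phenol red-free DMEM with 2% charcoal-stripped FBS; compounds at 11 concentrations in triplicate, 18 h at 37C. CCF4-AM substrate 2 h, 460:530 nm ratio relative to DMSO.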

[4] = TOX21_TRB_BLA_Antagonist_Followup_viability: Viability Assessment in the Tox21 Thyroid Hormone Receptor beta Antagonism Beta-lactamase (BLA) Follow-Up Assay (AID 2283961)
In short: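 TRβ-bla HEK293T (human TRβ LBD fused to GAL4 DBD), 3,000 cells/well, 2% charcoal-stripped FBS, phenol red-free medium; 18 h compound exposure, 37C; CellTiter-Glo 30 min RT; luminescence, loss-of-signal readout.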

THRB (gene 7068) [5] = biological target: THRB (gene 7068) (UniProt P10828); assay: TOX21_TRB_COA_Antagonist_Followup_ratio: Tox21 Thyroid Hormone Receptor beta Antagonism through Coactivator Recruitment Follow-Up Assay, Ratio (AID 2283967)
In short: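 Cell-free TR-FRET coactivator recruitment with GST-tagged TRβ LBD (5.0 nM) and fluorescein-labeled SRC-2 peptide (200 nM) detected by terbium anti-GST antibody (2 nM). The 520:495 nm emission ratio was normalized to DMSO (0%) and T3 (100%).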

[6] = biological target: T1, Thyroid hormone receptor alpha (Rattus norvegicus) + Thyroid hormone receptor beta (Rattus norvegicus); assay: TOX21_TR_LUC_GH3_Agonist_Followup: Tox21 GH3 Thyroid Hormone Receptor Agonism Luciferase Follow-Up Assay (AID 2283939)
Experimental: TOX21_TR_LUC_GH3_Agonist_Followup is a secondary assay for specificity for the TOX21_TR_LUC_GH3_Agonist assay. TOX21_TR_LUC_GH3_Agonist_Followup is a cell-based, single-readout assay that uses GH3, a rat pituitary gland cell line, with measurements taken at 28 hours after chemical dosing in a 1536-well plate.TOX21_TR_LUC_GH3_Agonist_Followup is one of one assay component(s) measured or calculated from the TOX21_TR_LUC_GH3_Agonist_Followup assay. It is designed to make measurements of luciferase induction, a form of inducible reporter, as detected with bioluminescence signals by […] technology.Data from the assay component TOX21_TR_LUC_GH3_Agonist_Followup was analyzed into 1 assay endpoint. This assay endpoint, TOX21_TR_LUC_GH3_Agonist_Followup, was analyzed in the positive analysis fitting direction relative to DMSO as the negative control and baseline of activity. Using a type of inducible reporter, gain-of-signal activity can be used to understand changes in the reporter gene as they relate to the gene THRA and THRB in the GH3 cell line using a luciferase reporter. Furthermore, this assay endpoint can be referred to as a primary readout, because the performed assay has only produced 1 assay endpoint. This assay endpoint is designated followup because it was a confirmatory screen following the primary qHTS assay.
Cell Media Required: Growth (90% DMEM/F-12, 10% Fetal Bovine Calf Serum, 100U/ml Penicillin, 100 ug/ml Streptomycin), Assay (10ng/mL sodium selenite, 10 ug/mL humanapo-transferrin, 10 uM ethanolamine, 10 ug/mL insulin, 500 ug/mL bovine serum albumin (BSA))Assay Protocol: Cells were seeded at 1,500/well in 5 uL (agonist mode) and 4 uL (antagonist mode) of the assay medium in 1,536-well white/solid plates (Greiner Bio-One North America) using a Multi drop Combi (Thermo Fisher Scientific) dispenser. Chemical samples were serially diluted in DMSO, yielding 15 concentrations for testing. […]

THRA (gene 7067) [7] = biological target: THRA (gene 7067) (UniProt P10827); assay: TOX21_TRA_COA_Agonist_Followup_ratio: Tox21 Thyroid Hormone Receptor alpha Agonism through Coactivator Recruitment Follow-Up Assay, Ratio (AID 2283948; active = hit-call score of the fitted dose curve at least 0.9, where 1 is the maximum; inactive = score below 0.9)
In short: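 Follow-up specificity assay in which TRα ligand-binding domain, expressed as a GST fusion, recruits a fluorescein-labelled SRC-2 peptide. Energy transfer from a terbium anti-GST antibody gives the acceptor/donor ratio, fitted upward relative to DMSO.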

THRB (gene 7068) [8] = biological target: THRB (gene 7068) (UniProt P10828); assay: TOX21_TRB_COA_Agonist_Followup_ratio: Tox21 Thyroid Hormone Receptor beta Agonism through Coactivator Recruitment Follow-Up Assay, Ratio (AID 2283963; active = hit-call score of the fitted dose curve at least 0.9, where 1 is the maximum; inactive = score below 0.9)
In short: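 Agonism is measured as coactivator recruitment in a purified-protein TR-FRET format, using GST-TRβ LBD at 5.0 nM, fluorescein-SRC-2 peptide at 200 nM and Tb-labeled anti-GST antibody at 2 nM. Values are 520:495 nm ratios relative to DMSO (0%) and T3 (100%).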

[9] = TOX21_PR_LUC_Followup_Agonist_viability: Viability Assessment in the Tox21 HEK293 Progesterone Receptor (PR) Agonism Luciferase Follow-Up Assay (AID 2283941);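 also: loss of signal means cytotoxicity so actives lower viability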
In short: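 HEK293-PR-A-luc cells, pre-cultured 5 days in 10% charcoal-stripped FBS, were seeded at 3,000 cells/well, rested 5 h at 37C, then given compound in DMSO for 16 h at 37C. Cellular ATP was read by CellTiter-Glo luminescence; signal loss indicates cytotoxicity.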

[10] = TOX21_PR_LUC_Followup_Antagonist_viability: Viability Assessment in the Tox21 HEK293 Progesterone Receptor (PR) Antagonism Luciferase Follow-Up Assay (AID 2283940)
In short: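 HEK293-PR-A-luc cells, precultured 5 days in assay medium with 10% charcoal-stripped FBS, were seeded at 3,000 cells/well, treated with compounds in DMSO for 16 h at 37C, and viability was read as cellular ATP by CellTiter-Glo luminescence.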

Measured: outcome

Chain of THRB (gene 7068) (P10828 whole entry, looked up, the tested form may be a part): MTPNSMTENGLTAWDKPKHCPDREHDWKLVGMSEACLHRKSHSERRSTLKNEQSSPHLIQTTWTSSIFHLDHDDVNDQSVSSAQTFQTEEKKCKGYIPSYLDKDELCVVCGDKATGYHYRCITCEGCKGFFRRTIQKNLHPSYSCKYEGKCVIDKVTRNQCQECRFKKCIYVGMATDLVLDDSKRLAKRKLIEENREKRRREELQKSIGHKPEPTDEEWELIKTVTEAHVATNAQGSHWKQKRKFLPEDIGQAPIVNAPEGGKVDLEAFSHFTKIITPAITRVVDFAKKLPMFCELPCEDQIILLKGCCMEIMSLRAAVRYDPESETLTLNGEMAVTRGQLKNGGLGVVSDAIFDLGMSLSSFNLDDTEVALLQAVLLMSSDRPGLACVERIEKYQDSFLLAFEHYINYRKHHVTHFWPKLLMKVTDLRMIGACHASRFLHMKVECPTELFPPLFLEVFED
Chain of THRA (gene 7067) (P10827 whole entry, looked up, the tested form may be a part): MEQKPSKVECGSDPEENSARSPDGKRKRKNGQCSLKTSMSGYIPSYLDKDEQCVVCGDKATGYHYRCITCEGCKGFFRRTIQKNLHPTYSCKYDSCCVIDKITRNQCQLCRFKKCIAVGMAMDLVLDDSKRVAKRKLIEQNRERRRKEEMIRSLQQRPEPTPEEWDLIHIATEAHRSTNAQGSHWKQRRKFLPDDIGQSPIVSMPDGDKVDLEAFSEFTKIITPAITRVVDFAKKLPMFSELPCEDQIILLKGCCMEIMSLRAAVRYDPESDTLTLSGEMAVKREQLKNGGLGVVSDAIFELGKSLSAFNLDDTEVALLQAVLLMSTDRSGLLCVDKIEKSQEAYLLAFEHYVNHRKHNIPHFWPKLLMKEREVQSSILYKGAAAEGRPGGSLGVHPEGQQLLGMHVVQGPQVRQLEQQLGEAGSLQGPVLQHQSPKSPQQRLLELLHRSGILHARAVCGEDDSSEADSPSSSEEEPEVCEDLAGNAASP
T1 sequence (P63059 whole entry, looked up): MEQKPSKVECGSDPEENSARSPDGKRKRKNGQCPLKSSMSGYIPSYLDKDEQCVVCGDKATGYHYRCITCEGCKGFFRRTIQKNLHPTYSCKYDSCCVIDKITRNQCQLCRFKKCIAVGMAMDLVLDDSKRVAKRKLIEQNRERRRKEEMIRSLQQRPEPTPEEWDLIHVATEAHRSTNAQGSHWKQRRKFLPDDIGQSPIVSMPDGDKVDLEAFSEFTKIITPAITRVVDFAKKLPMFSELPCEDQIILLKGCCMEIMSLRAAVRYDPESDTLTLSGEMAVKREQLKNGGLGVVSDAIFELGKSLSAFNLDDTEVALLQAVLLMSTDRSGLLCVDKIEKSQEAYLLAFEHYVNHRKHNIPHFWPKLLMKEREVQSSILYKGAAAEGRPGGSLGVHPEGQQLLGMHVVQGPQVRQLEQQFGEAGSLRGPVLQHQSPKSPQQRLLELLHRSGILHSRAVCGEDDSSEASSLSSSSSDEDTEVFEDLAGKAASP
T1 sequence (P18113 whole entry, looked up): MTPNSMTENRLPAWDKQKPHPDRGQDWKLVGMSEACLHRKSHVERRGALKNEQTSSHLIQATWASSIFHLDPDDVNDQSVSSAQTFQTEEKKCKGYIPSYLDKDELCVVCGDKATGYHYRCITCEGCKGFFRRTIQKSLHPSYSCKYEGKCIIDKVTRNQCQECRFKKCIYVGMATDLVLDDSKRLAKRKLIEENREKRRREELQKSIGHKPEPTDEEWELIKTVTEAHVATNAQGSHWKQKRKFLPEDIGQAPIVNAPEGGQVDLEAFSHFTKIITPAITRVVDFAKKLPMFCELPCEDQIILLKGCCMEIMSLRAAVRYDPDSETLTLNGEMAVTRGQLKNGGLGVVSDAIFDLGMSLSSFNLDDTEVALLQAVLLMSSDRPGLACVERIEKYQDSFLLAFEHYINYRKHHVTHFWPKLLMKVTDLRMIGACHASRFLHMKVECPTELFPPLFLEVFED

CC(=O)[C@H]1CC[C@H]2[C@@H]3CCC4=CC(=O)CC[C@]4(C)[C@H]3CC[C@]12C
inactive: [1] | THRA (gene 7067) [2] | THRB (gene 7068) [3] | [4] | THRB (gene 7068) [5]

CCNc1nc(N)nc(Cl)n1
inactive: [6] | THRA (gene 7067) [7] | THRB (gene 7068) [8]

C[C@]12C[C@H](O)[C@H]3[C@@H](CCC4=CC(=O)CC[C@@]43C)[C@@H]1CC[C@@H]2C(=O)CO
inactive: [9] | THRA (gene 7067) [2] | THRB (gene 7068) [3] | [4]

CC(C)CCCCCCc1ccc(O)cc1
inactive: [10] | [9]

COC(=O)c1ccc(I)cc1S(=O)(=O)NC(=O)Nc1nc(C)nc(OC)n1
inactive: [6] | THRA (gene 7067) [7] | THRB (gene 7068) [8]

CC(C)(c1ccc(O)cc1)c1ccc(O)cc1
inactive: [10]

CCCN(CCC)C(=O)SCC
inactive: [6] | THRA (gene 7067) [7] | THRB (gene 7068) [8]

C[C@]12CC[C@@H]3c4ccc(O)cc4C[C@@H](CCCCCCCCCS(=O)CCCC(F)(F)C(F)(F)F)[C@H]3[C@@H]1CC[C@@H]2O (stereo partly drawn)
inactive: [10] | [9] | [1] | [4] | THRB (gene 7068) [5]

O=C(c1ccc(O)cc1O)c1ccc(O)cc1O
inactive: [10] | [9]

Reference: PubChem BioAssay (EPA / NIEHS)
